What all share (experiment): DAPPL (digital affinity profiling via proximity ligation, sequencing); 10 mM Tris-HCl pH 7.5, 50 mM NaCl, 1 mM DTT, 4% glycerol, room temperature, 30 min; GST-TFs on glutathione beads, 16-mer random dsDNA library, 0.1% formaldehyde crosslink after washing; high values mean tight binding
Holding throughout (settings): protein: recombinant; tags: N-terminal GST; dsDNA, one strand shown

Assay [1] has as its target T1, GABPA (Homo sapiens, UniProt Q06546 1-454).
T1 sequence: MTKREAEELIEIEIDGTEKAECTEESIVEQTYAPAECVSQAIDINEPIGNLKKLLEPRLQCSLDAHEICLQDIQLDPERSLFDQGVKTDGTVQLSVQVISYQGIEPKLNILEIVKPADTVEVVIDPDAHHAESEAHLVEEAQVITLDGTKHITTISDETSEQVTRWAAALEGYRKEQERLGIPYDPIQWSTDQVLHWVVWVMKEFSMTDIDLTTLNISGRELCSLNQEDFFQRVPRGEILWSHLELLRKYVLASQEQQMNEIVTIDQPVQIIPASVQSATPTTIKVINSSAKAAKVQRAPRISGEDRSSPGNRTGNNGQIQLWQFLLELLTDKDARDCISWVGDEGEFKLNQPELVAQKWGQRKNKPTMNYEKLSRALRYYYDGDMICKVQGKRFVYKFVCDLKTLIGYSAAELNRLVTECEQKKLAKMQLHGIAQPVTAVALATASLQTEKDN
Summed up: (§1)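 Binding signal is each hexamer's read frequency for a factor divided by its frequency in the tag-only sample. The factors were GST-fused human transcription factors from yeast, captured on glutathione beads, DNA-barcoded and pooled with that sample. Pools were incubated with 200 nmole of a random double-stranded 16-mer DNA library in Tris/NaCl/DTT/glycerol buffer at room temperature for 30 min, then washed, crosslinked with 0.1% formaldehyde, proximity-ligated with BsaI/T4 ligase (1 h, 37 °C), PCR-amplified and sequenced on an Illumina NextSeq500.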

The target of assay [2] is ELF1 (Homo sapiens, UniProt P32519 1-619). Summed up: as §1
The target in assay [3] is T2, EHF (Homo sapiens, UniProt Q9NZC4 1-300).
T2 sequence: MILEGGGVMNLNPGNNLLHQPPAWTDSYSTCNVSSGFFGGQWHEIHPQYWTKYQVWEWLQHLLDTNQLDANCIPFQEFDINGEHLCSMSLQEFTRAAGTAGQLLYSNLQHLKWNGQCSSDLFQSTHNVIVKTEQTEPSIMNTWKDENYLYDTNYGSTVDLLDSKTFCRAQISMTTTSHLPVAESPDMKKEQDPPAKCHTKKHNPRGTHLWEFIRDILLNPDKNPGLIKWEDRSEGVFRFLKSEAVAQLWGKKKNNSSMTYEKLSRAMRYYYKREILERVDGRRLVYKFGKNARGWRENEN
Summed up: as §1

In assay [4] the target is SPI1 (Homo sapiens, UniProt P17947 1-270). Summed up:
as §1

For assay [5], the target named is SPIB (Homo sapiens, UniProt Q01892 1-262). The method, boiled down:
as §1

Assay [6] deals with T3, FEV (Homo sapiens, UniProt Q99581 1-238).
T3 sequence: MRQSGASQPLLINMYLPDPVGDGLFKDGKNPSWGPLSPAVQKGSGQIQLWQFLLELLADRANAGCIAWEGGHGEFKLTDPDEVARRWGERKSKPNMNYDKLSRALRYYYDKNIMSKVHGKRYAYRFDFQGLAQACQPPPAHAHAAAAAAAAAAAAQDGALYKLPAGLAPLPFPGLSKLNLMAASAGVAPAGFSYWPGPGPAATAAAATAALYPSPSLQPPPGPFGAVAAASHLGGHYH
The method, boiled down:
as §1

Assay [7] concerns the target ETV5 (Homo sapiens, UniProt P41161 1-510). The method, boiled down:
as §1

Assay [8] has as its target T4, ETV2 (Homo sapiens, UniProt O00321 1-342).
T4 sequence: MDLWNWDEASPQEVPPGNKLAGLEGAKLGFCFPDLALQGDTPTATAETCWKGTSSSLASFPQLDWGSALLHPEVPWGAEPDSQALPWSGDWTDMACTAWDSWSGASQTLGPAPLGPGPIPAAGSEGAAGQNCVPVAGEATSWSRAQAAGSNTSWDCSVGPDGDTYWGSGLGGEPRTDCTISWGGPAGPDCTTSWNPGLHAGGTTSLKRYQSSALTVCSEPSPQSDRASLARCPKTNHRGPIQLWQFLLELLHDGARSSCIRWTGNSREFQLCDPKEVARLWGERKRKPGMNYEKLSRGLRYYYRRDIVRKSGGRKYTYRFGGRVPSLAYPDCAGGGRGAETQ
Summed up:
as §1

The target in assay [9] is T5, ELF3 (Homo sapiens, UniProt P78545 1-371).
T5 sequence: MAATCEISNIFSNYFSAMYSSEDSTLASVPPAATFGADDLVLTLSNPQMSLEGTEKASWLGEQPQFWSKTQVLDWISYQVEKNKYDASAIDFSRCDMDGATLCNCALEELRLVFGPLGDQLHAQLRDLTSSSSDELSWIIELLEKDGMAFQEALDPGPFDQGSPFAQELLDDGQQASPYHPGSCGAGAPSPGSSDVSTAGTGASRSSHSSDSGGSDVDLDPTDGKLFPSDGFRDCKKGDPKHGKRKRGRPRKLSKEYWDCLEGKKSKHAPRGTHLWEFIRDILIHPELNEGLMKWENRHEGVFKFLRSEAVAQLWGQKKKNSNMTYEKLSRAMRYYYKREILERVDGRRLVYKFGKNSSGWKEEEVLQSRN
Summed up: as §1

Assay [10] addresses T6, ETV7 (Homo sapiens, UniProt Q9Y603 1-341).
T6 sequence: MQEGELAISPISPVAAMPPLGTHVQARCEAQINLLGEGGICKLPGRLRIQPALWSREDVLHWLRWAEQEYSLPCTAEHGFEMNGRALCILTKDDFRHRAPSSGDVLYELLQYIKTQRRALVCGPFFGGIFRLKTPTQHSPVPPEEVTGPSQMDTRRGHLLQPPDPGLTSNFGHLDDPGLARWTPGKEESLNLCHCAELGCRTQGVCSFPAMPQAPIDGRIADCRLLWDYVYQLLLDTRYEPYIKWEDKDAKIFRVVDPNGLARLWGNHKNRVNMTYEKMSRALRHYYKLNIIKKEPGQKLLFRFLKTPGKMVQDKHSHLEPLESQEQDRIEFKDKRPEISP
Summed up: as §1

The target in assay [11] is ETV6 (Homo sapiens, UniProt P41212 1-452). Summed up:
as §1

In assay [12] the target is T7, ELK1 (Homo sapiens, UniProt P19419 1-428).
T7 sequence: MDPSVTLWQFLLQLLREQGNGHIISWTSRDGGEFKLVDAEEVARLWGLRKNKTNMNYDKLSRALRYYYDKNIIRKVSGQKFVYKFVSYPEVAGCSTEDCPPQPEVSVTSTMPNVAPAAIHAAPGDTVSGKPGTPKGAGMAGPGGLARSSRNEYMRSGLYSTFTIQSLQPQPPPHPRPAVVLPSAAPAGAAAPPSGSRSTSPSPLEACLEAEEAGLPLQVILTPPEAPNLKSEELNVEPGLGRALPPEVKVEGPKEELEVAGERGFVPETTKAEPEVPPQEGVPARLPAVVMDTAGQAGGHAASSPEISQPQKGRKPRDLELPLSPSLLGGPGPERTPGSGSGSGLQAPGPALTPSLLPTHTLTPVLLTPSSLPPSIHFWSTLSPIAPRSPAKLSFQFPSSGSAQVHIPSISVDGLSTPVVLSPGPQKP
The method, boiled down: as §1

Assay [13] concerns the target ELF4 (Homo sapiens, UniProt Q99607 1-663). The method, boiled down:
as §1

The target of assay [14] is T8, ELK4 (Homo sapiens, UniProt P28324-2 1-405).
T8 sequence: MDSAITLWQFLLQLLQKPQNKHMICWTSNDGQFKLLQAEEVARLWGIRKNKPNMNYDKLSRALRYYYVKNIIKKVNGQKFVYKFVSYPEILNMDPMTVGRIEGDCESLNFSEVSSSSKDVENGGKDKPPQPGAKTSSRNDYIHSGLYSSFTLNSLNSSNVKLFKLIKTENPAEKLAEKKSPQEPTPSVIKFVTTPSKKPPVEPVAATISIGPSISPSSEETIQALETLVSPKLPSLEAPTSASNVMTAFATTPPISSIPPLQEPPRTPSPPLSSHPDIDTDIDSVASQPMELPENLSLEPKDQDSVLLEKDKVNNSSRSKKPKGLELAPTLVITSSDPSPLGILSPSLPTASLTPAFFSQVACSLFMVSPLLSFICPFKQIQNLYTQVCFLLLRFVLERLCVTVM
The method, boiled down: as §1

For assay [15], the target named is ETV1 (Homo sapiens, UniProt P50549 1-477). The method, boiled down: as §1
Assay [16] has as its target T9, ETV3 (Homo sapiens, UniProt P41162-2 1-143).
T9 sequence: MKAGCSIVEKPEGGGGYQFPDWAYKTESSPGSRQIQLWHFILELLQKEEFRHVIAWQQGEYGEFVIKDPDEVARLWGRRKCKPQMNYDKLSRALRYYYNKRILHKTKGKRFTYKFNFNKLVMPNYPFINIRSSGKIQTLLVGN
The method, boiled down: as §1

Chain of ETV5 (P41161 whole entry): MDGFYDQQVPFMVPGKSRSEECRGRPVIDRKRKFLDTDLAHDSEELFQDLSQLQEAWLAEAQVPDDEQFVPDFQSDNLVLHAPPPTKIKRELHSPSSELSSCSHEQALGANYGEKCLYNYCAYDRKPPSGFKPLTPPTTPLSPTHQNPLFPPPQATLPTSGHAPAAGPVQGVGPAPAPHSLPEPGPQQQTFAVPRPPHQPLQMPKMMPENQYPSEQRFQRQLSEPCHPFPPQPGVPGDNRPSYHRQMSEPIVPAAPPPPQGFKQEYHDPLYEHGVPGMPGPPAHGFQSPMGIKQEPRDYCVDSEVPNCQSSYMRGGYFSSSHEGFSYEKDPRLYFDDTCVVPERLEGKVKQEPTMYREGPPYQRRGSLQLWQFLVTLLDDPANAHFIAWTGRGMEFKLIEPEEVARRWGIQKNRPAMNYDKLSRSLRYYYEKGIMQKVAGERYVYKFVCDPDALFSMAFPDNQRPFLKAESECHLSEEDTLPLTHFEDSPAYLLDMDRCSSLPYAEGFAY
Chain of ELF1 (P32519 whole entry): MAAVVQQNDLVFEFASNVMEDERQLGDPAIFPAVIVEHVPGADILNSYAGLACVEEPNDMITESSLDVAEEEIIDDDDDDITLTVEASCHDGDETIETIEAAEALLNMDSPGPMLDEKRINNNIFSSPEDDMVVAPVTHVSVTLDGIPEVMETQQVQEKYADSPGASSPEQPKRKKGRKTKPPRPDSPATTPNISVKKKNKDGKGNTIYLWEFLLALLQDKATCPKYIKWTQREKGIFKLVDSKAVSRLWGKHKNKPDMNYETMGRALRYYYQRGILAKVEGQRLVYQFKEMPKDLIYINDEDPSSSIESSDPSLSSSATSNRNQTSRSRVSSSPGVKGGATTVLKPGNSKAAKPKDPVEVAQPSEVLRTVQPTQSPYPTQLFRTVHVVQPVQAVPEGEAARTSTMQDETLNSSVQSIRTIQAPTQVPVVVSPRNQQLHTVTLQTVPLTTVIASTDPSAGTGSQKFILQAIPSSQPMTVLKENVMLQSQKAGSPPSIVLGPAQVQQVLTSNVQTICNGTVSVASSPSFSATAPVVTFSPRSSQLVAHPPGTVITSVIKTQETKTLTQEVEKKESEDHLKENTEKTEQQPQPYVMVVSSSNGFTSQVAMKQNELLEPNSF
Chain of ETV1 (P50549 whole entry): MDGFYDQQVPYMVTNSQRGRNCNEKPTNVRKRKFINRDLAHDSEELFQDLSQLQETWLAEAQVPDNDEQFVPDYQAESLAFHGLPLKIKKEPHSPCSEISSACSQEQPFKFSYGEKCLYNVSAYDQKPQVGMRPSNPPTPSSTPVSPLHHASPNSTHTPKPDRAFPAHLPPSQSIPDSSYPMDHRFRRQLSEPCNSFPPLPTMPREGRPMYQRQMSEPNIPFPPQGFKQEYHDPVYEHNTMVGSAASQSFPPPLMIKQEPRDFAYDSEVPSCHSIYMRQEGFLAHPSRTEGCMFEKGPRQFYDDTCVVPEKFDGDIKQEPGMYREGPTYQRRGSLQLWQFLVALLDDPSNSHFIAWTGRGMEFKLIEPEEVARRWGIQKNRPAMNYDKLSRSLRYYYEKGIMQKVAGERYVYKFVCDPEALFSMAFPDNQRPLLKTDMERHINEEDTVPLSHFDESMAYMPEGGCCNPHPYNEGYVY
Chain of ELF4 (Q99607 whole entry): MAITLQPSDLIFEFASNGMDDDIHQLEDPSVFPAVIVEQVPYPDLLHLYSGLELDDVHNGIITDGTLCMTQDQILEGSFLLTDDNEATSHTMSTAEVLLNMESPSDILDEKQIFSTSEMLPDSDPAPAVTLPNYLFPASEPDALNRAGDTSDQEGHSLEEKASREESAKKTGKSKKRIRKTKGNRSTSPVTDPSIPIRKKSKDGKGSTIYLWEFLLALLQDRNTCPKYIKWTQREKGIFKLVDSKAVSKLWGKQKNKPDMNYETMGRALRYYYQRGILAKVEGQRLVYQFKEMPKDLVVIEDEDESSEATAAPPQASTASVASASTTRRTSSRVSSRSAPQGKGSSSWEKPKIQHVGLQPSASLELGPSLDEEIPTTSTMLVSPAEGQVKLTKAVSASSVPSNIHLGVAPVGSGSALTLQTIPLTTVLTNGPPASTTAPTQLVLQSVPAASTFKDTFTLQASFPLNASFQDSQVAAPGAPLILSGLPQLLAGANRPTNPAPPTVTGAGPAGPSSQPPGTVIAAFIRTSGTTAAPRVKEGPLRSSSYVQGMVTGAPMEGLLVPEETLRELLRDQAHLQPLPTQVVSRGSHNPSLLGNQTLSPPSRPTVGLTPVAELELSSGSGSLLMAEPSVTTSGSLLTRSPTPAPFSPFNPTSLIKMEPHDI
Chain of ETV6 (P41212 whole entry): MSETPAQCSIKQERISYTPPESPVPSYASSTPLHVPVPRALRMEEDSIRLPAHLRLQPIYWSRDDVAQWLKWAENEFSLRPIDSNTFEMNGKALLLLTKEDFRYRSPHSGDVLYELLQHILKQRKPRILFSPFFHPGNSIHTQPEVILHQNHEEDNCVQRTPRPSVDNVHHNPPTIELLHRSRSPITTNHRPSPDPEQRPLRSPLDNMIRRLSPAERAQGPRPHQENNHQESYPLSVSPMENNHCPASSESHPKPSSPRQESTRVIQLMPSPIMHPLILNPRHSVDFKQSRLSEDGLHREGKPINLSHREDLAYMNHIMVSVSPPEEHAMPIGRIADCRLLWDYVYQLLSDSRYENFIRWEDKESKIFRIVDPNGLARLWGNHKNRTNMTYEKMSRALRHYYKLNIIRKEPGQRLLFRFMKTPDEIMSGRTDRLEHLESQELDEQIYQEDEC
Chain of SPIB (Q01892 whole entry): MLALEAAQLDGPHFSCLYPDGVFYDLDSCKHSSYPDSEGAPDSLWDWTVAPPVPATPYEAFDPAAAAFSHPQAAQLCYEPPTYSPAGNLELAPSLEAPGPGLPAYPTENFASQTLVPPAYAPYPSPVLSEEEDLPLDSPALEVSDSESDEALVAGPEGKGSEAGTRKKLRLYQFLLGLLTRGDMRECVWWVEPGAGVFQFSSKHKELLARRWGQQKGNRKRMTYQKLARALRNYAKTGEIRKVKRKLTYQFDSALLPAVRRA

CGGTTA: the binding signal in assay [1] was 1.01 fold enrichment (6-mer frequency, TF over GST control); in assay [2], 1 fold enrichment (6-mer frequency, TF over GST control); in [3], 1.02 fold enrichment (6-mer frequency, TF over GST control); in assay [4], 1 fold enrichment (6-mer frequency, TF over GST control); in assay [5], 1.02 fold enrichment (6-mer frequency, TF over GST control); in assay [6], 1.04 fold enrichment (6-mer frequency, TF over GST control). The binding signal in assay [7] is 1.05 fold enrichment (6-mer frequency, TF over GST control); in [8] it was 1.06 fold enrichment (6-mer frequency, TF over GST control); in assay [9], 1 fold enrichment (6-mer frequency, TF over GST control); in assay [10], 1 fold enrichment (6-mer frequency, TF over GST control); in assay [11], 1.09 fold enrichment (6-mer frequency, TF over GST control).

Take TAGCGT: the binding signal was 1 fold enrichment (6-mer frequency, TF over GST control) in assay [12]; 1.02 fold enrichment (6-mer frequency, TF over GST control) in assay [2]; 1 fold enrichment (6-mer frequency, TF over GST control) in assay [3]; 1.03 fold enrichment (6-mer frequency, TF over GST control) in assay [7]; 1.02 fold enrichment (6-mer frequency, TF over GST control) in [13]; 1.07 fold enrichment (6-mer frequency, TF over GST control) in assay [14]. Further, the binding signal in assay [15] is 1.03 fold enrichment (6-mer frequency, TF over GST control); in assay [10], 1 fold enrichment (6-mer frequency, TF over GST control); in [16], 1.04 fold enrichment (6-mer frequency, TF over GST control).

As for AGAGCT, the binding signal in [1] is 1.04 fold enrichment (6-mer frequency, TF over GST control); in assay [3], 1.01 fold enrichment (6-mer frequency, TF over GST control); in assay [4] it was 1.01 fold enrichment (6-mer frequency, TF over GST control); in [7], 1.03 fold enrichment (6-mer frequency, TF over GST control); in [9] it was 1.03 fold enrichment (6-mer frequency, TF over GST control).

With GGCTAA, the binding signal in assay [1] is 1.01 fold enrichment (6-mer frequency, TF over GST control); in assay [2], 1.04 fold enrichment (6-mer frequency, TF over GST control); in [3], 1.01 fold enrichment (6-mer frequency, TF over GST control); in [6], 1.01 fold enrichment (6-mer frequency, TF over GST control); in assay [7], 1.01 fold enrichment (6-mer frequency, TF over GST control); in assay [14], 1.04 fold enrichment (6-mer frequency, TF over GST control). Moreover, the binding signal was 1.03 fold enrichment (6-mer frequency, TF over GST control) in assay [15]; 1 fold enrichment (6-mer frequency, TF over GST control) in [10]; 1.04 fold enrichment (6-mer frequency, TF over GST control) in [11].

As to ACAAGA, the binding signal in assay [7] was 1.03 fold enrichment (6-mer frequency, TF over GST control); in assay [13] it was 1.03 fold enrichment (6-mer frequency, TF over GST control); in assay [9], 1.1 fold enrichment (6-mer frequency, TF over GST control); in [10] it was 1.02 fold enrichment (6-mer frequency, TF over GST control).

The values above are taken from article PMC7862700, “An all-to-all approach to the identification of sequence-specific readers for epigenetic DNA modifications on cytosine”.
